Measurements published in PubChem BioAssay (NCI).
About 79,000 compounds went through this panel and 15% of them were active in at least one assay; those are over-represented in the sample as a whole. Activity calls are given as the source filed them. No stated cut-off is given here; in the data, active means growth inhibition above about 70%; inactive means the rest.

Tests used:
[1] = NCI Yeast Anticancer Drug Screen. Data for the rad52 strain (AID 147);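 further: 0% = growth of vehicle-treated control cultures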; conditions: S. cerevisiae rad52 mutant growth inhibition, hits give high values
Summary of the method: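 Yeast strain carrying a DNA damage repair alteration was exposed to test compounds. Growth inhibition was measured relative to vehicle-treated controls.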

[2] = NCI Yeast Anticancer Drug Screen. Data for the wt1 strain (AID 149);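 further: 0% = growth of vehicle-treated wt1 cultures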; conditions: S. cerevisiae wt1 strain (SPY 50644) growth inhibition, hits give high values
Summary of the method: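 The wt1 strain was treated with compounds, and growth was compared with vehicle-treated cultures to give inhibition.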

[3] = NCI Yeast Anticancer Drug Screen. Data for the rad50EPP+ strain (AID 151);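 further: 0% = growth of vehicle-treated control cultures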; conditions: S. cerevisiae rad50 mutant strain, hits give high values
Summary of the method: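 Yeast strain carrying rad50 alteration (rad50EPP+) exposed to compounds; growth inhibition measured relative to vehicle-treated controls.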

[4] = NCI Yeast Anticancer Drug Screen. Data for the rad50 strain (AID 155);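 further: 0% = growth of vehicle-only cultures of the same strain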; conditions: S. cerevisiae rad50 strain growth inhibition, hits give high values
Summary of the method: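 Cells are treated with compound, grown, and their growth is then scored against vehicle-only cultures of the same repair-deficient yeast strain.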

[5] = NCI Yeast Anticancer Drug Screen. Data for the mec2-1 strain (AID 157); conditions: S. cerevisiae mec2-1 strain, hits give high values
Summary of the method: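 mec2-1 yeast strain, carrying an alteration in DNA damage repair or cell cycle control, was exposed to compounds; growth inhibition was measured relative to vehicle-treated controls.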

[6] = NCI Yeast Anticancer Drug Screen. Data for the rad14 strain (AID 159);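 further: 0% = growth of vehicle-treated control cultures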; conditions: S. cerevisiae rad14 strain growth inhibition, hits give high values
Summary of the method: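 Readout: yeast growth inhibition, referenced to vehicle-only cultures. Strain bears a defined alteration in DNA damage repair.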

[7] = NCI Yeast Anticancer Drug Screen. Data for the sgs1 mgt1 strain (AID 161);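 further: 0% = growth of cultures given vehicle only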; conditions: S. cerevisiae sgs1 mgt1 strain, hits give high values
Summary of the method: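 Compounds are added to genetically altered yeast, and growth is compared with cultures given vehicle alone to give percent inhibition.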

[8] = NCI Yeast Anticancer Drug Screen. Data for the CLN2oe strain (AID 163);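 further: 0% = growth of vehicle-only control cultures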; conditions: S. cerevisiae CLN2oe strain, hits give high values
Summary of the method: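 Yeast cells carrying a defined cell-cycle control alteration were exposed to test compounds. Growth inhibition was scored against vehicle-treated control cultures.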

[9] = NCI Yeast Anticancer Drug Screen. Data for the cln2 rad14 strain (AID 165);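 further: 0% = growth equal to vehicle treated cultures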; conditions: S. cerevisiae cln2 rad14 strain, hits give high values
Summary of the method: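 Yeast carrying cln2 and rad14 alterations (cell cycle control and DNA damage repair) were exposed to compounds. Growth inhibition was measured against vehicle-treated controls.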

[10] = NCI Yeast Anticancer Drug Screen. Data for the bub3 strain (AID 167); conditions: S. cerevisiae bub3 mutant strain, hits give high values
Summary of the method: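 Part of a panel of yeast mutants defective in DNA damage repair or cell cycle regulation. Each strain is grown with compound, and inhibition is calculated relative to solvent-treated cultures.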

[11] = NCI Yeast Anticancer Drug Screen. Data for the mlh1 strain (AID 171);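 further: 0% = growth of vehicle-treated control cultures of the same strain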; conditions: S. cerevisiae mlh1 strain growth inhibition, hits give high values
Summary of the method: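 Yeast carrying a defined genetic alteration in DNA damage repair or cell cycle control were exposed to test compounds. Growth inhibition was measured relative to vehicle-treated controls.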

[12] = NCI Yeast Anticancer Drug Screen. Data for the sgs1 strain (AID 173);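 further: 0% = growth of vehicle-only control cultures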; conditions: S. cerevisiae sgs1 mutant, hits give high values
Summary of the method: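 Yeast mutant strains carrying defined defects in DNA damage repair or cell cycle control were exposed to test compounds. Growth inhibition was scored against vehicle-treated controls.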

[13] = NCI Yeast Anticancer Drug Screen. Data for the mlh1 rad18 strain (AID 175); conditions: S. cerevisiae mlh1 rad18 strain growth inhibition, hits give high values
Summary of the method: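 Growth inhibition of the yeast strain was measured after compound exposure and expressed relative to vehicle-treated controls. The strain carries defined defects in DNA damage repair.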

[14] = NCI Yeast Anticancer Drug Screen. Data for the rad18 strain (AID 177); conditions: S. cerevisiae rad18 mutant growth inhibition, hits give high values
Summary of the method: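 Yeast carrying a defined DNA damage repair alteration were exposed to compounds. Growth inhibition was expressed relative to vehicle-treated controls.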

[15] = NCI Yeast Anticancer Drug Screen. Data for the mgt1 strain (AID 153); conditions: S. cerevisiae mgt1 mutant growth inhibition, hits give high values
Summary of the method: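 Yeast mgt1 strain (DNA repair/cell-cycle alteration panel) exposed to compounds; growth inhibition measured relative to vehicle-treated controls.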

[16] = NCI Yeast Anticancer Drug Screen. Data for the wt2 strain (AID 169);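 further: 0% = growth of vehicle-treated yeast cultures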; conditions: S. cerevisiae wt2 strain growth inhibition, hits give high values
Summary of the method: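 Yeast cells were exposed to test compounds, and growth inhibition was measured relative to vehicle-treated controls.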

[17] = at 5.0 µM (retest, dose inferred, filed as 0.5)
[18] = at 50.0 µM (retest, dose inferred, filed as 5.0)

Measured: growth inhibition

CC(=O)N/N=C/C(C)(C)C(C)(C)/C=N/NC(C)=O
inactive: [1]; at 1.2 µM -1% | [1]; at 3.7 µM -5% | [1]; at 11.0 µM -32% | [1]; at 33.0 µM 38% | [2]; at 1.2 µM -3% | [2]; at 3.7 µM -5% | [2]; at 11.0 µM 2% | [2]; at 33.0 µM 27% | [2]; at 100.0 µM 42% | [3]; at 1.2 µM -3% | [3]; at 3.7 µM 11% | [3]; at 11.0 µM 10% | [3]; at 33.0 µM 18% | [4]; at 1.2 µM -13% | [4]; at 3.7 µM -6% | [4]; [17] 4% | [4]; at 11.0 µM 16% | [4]; at 33.0 µM 38% | [4]; [18] 51% | [4]; at 50.0 µM 50.5% | [5]; at 1.2 µM 5% | [5]; at 3.7 µM 2% | [5]; [17] 4% | [5]; at 11.0 µM 1% | [5]; at 33.0 µM 2% | [5]; [18] 39% | [5]; at 50.0 µM 19.2% | [5]; at 100.0 µM 11% | [6]; at 1.2 µM 3% | [6]; at 3.7 µM 2% | [6]; at 11.0 µM 7% | [6]; at 33.0 µM 39% | [6]; at 100.0 µM 54% | [7]; [17] 15% | [8]; at 1.2 µM 9% | [8]; at 3.7 µM 11% | [8]; at 11.0 µM 11% | [8]; at 33.0 µM 4% | [8]; at 100.0 µM 17% | [9]; [17] 2% | [9]; [18] 20% | [9]; at 50.0 µM 5.8% | [10]; at 1.2 µM -1% | [10]; at 3.7 µM -4% | [10]; [17] 0% | [10]; at 11.0 µM -4% | [10]; at 33.0 µM -7% | [10]; [18] 16% | [10]; at 50.0 µM 35.4% | [10]; at 100.0 µM 16% | [11]; at 1.2 µM -7% | [11]; at 3.7 µM -5% | [11]; at 11.0 µM -2% | [11]; at 33.0 µM 19% | [12]; at 1.2 µM -6% | [12]; at 3.7 µM -8% | [12]; at 11.0 µM 25% | [12]; at 33.0 µM 67% | [13]; [17] 11% | [13]; at 50.0 µM 59.4% | [14]; at 1.2 µM -10% | [14]; at 3.7 µM 1% | [14]; at 11.0 µM 39%
active: [1]; at 100.0 µM 97% | [3]; at 100.0 µM 71% | [4]; at 100.0 µM 98% | [7]; [18] 78% | [7]; at 50.0 µM 70% | [11]; at 100.0 µM 91% | [12]; at 100.0 µM 98% | [13]; [18] 82% | [14]; at 33.0 µM 81% | [14]; at 100.0 µM 93%

CC(=O)ON1C(=O)c2cccc3cccc(c23)C1=O
active: [1]; at 11.0 µM 91% | [1]; at 33.0 µM 97% | [1]; at 100.0 µM 98% | [2]; at 11.0 µM 76% | [2]; at 33.0 µM 96% | [2]; at 100.0 µM 97% | [15]; at 11.0 µM 95% | [15]; at 33.0 µM 97% | [15]; at 100.0 µM 98% | [4]; at 11.0 µM 93% | [4]; at 33.0 µM 97% | [4]; [18] 96% | [4]; at 50.0 µM 81.9% | [4]; at 100.0 µM 98% | [5]; at 11.0 µM 95% | [5]; at 33.0 µM 98% | [5]; [18] 97% | [5]; at 50.0 µM 87.8% | [5]; at 100.0 µM 98% | [7]; [18] 92% | [7]; at 50.0 µM 90.7% | [8]; at 100.0 µM 77% | [10]; at 33.0 µM 91% | [10]; [18] 96% | [10]; at 50.0 µM 89.5% | [10]; at 100.0 µM 95% | [16]; at 33.0 µM 95% | [16]; at 100.0 µM 99% | [12]; at 3.7 µM 91% | [12]; at 11.0 µM 97% | [12]; at 33.0 µM 98% | [12]; at 100.0 µM 98% | [13]; [18] 97% | [13]; at 50.0 µM 81.4% | [14]; at 11.0 µM 86% | [14]; at 33.0 µM 97% | [14]; at 100.0 µM 97%
inactive: [1]; at 1.2 µM 13% | [1]; at 3.7 µM 38% | [2]; at 1.2 µM 6% | [2]; at 3.7 µM 17% | [3]; at 1.2 µM -2% | [3]; at 3.7 µM 0% | [3]; at 11.0 µM 0% | [3]; at 33.0 µM 9% | [3]; at 100.0 µM 57% | [15]; at 1.2 µM 8% | [15]; at 3.7 µM 46% | [4]; at 1.2 µM 18% | [4]; at 3.7 µM 57% | [4]; [17] 51% | [5]; at 1.2 µM -4% | [5]; at 3.7 µM 33% | [5]; [17] -3% | [7]; [17] 22% | [8]; at 1.2 µM 8% | [8]; at 3.7 µM 10% | [8]; at 11.0 µM 11% | [8]; at 33.0 µM 32% | [9]; [17] 23% | [9]; [18] 69% | [9]; at 50.0 µM 29.4% | [10]; at 1.2 µM 2% | [10]; at 3.7 µM 10% | [10]; [17] 69% | [10]; at 11.0 µM 24% | [16]; at 1.2 µM 4% | [16]; at 3.7 µM 2% | [16]; at 11.0 µM 20% | [12]; at 1.2 µM 44% | [13]; [17] 44% | [14]; at 1.2 µM 15% | [14]; at 3.7 µM 29%
